ALDH1A1 inh = qHTS Assay for Inhibitors of Aldehyde Dehydrogenase 1 (ALDH1A1); actives 7.3% (n = 220,000); Potency, µM (titrated, usually from 75.3 µM), for the others: at the highest dose activity, negative = inhibition, hits mostly inhibitors; Purified ALDH1A1, NADH fluorescence, propionaldehyde substrate;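 further: potency means the concentration at half of the fitted maximal effect; plate controls were no enzyme wells and a reference inhibitor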
Target sequence (P00352 whole entry, looked up): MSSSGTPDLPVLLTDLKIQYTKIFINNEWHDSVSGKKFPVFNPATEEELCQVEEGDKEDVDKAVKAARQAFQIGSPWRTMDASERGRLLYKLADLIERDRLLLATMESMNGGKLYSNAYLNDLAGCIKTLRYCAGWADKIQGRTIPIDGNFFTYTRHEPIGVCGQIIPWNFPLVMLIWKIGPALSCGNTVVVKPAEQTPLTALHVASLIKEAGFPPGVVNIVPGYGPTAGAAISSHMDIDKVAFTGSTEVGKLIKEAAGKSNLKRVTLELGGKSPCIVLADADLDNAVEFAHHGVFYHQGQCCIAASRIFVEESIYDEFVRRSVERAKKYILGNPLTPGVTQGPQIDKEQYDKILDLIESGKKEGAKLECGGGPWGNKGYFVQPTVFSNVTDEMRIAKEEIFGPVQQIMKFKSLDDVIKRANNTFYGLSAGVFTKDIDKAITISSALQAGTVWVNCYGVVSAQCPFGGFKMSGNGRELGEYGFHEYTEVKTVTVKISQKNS
HPGD block = qHTS Assay for Inhibitors of HPGD (15-Hydroxyprostaglandin Dehydrogenase) | 15-hydroxyprostaglandin dehydrogenase [NAD(+)] (Homo sapiens), P15428 | purified HPGD, NADH fluorescence kinetic, PGE2 substrate | Potency, µM, for the others: at the highest dose activity change, negative = inhibition, most hits filed as inhibitors | actives 4.3% (n = 150,000) | AID 894, 2007; further: potency means the concentration at half of the fitted maximal effect
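NADH formation kinetics: reaction with 30 uM PGE2 and 1 mM NAD+ (final), 20 nM enzyme, Tris-HCl pH 8 with Tween 20, after 15 min compound preincubation at room temperature. Fluorescence change, last versus first of five reads.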
PNC assembly inh = High Content Assay for Compounds that inhibit the Assembly of the Perinucleolar Compartment; PC3M PTB-GFP, PNC prevalence imaging, 16 h; hits give low values; activity change (PNC), negative = inhibition, % at 10 µM; actives 3.1% (n = 140,000); AID 2417, 2010;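 active means readout at or below -70, meaning at least 70% loss of cells showing the perinucleolar compartment, a nuclear body marking cancer cells; inconclusive means readout between -30 and a set limit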;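 further: plate controls were DMSO wells for no effect and camptothecin positive control wells for full effect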
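Read-out is percentage of cells bearing a perinucleolar compartment, from automated 20x imaging of fixed, Hoechst-stained PC3M PTB-GFP cells. Cells were seeded 4 h, then exposed 16 h to compound (23 nl of library stock) in duplicate plates.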
* marks the source's active call; other numbers are inactive results; ? = inconclusive; / = no result shown; [ ] = another dose, or the depositor's remark. Most compounds without a hit are left out; they make up all but 11% or so of the library. Unless noted, the call rests on the fitted dose curve; in most records, active means well fitted inhibition curve with a large enough effect (not every such curve was filed as active); inconclusive means small, poorly fitted or top-dose-only effect, or another doubt; inactive means no such curve, though single readings can be large or run the other way. Unless noted, on the % scale 0 is the no-effect control and ±100 the full control effect.

SMILES	ALDH1A1 inh	HPGD block	PNC assembly inh
CCOc1ccc(/C=N/OCC(=O)NCc2ccco2)cc1	-8%	/	/
O=C(CSc1nnc(CNC(=O)C23CC4CC(CC(C4)C2)C3)n1-c1ccccc1)Nc1ccccc1	3%	1%	-22
Cc1cc(NC(=S)N(CCN2CCCCC2)Cc2ccco2)ccc1Cl	7.9µM*	/	/
COCC(=O)Nc1cc(C(=O)Nc2ccccc2C)ccc1Cl	-15%	-8%	-23
CCCc1cc(O)c2c(C)cc(=O)oc2c1	16µM*	-15%	440
Cc1ccc(Oc2nc(CN3CCOCC3)nc3sc4c(c23)CCC(C)C4)cc1 (centres undefined)	?	-10%	-8
O=S(=O)(Nc1ccc2c(c1)OCCO2)c1cnc[nH]1	6%	-11%	15
Cc1ccc2c(c1)N(C(=O)CCC(=O)O)CCO2	5%	-6%	14
CC[C@@H](C)C(NC(=O)OC(C)(C)C)c1cn([C@@H](CCC(=O)OC(C)(C)C)C(=O)N2CCN(C(=O)OC(C)(C)C)CC2)nn1 (some centres undefined)	1%	/	/
Cc1ccc(C(=O)N2CCCC(c3ccc(Cl)cc3)=N2)cc1	13µM*	/	/
CN1CCN(C(=O)c2ccc(C(F)(F)F)cc2)CC1	9%	/	/
O=C(O)CCn1cc(/C=C/C(=O)c2ccc(Cl)cc2)c(-c2ccc(Br)cc2)n1	-5%	/	?
OC1CCCC1	8%	-6%	/
COC1=CC(=O)C(O)=C/C1=C\C=C\c1ccccc1	13µM*	11µM*	/
CCCn1c(SCC(=O)c2cc(OC)ccc2OC)nnc1C(C)C	?	-7%	?
Cc1cccnc1NCc1ccc(O)c2ncccc12	20µM*	-27%	-22
COc1ccc(OCC(=O)N/N=C/C=C/c2ccccc2)cc1	6%	-7%	-115*
CC(=O)c1sc(NC(=O)C2(F)C(F)(F)C(F)(F)C(F)(F)C(F)(F)C2(F)F)nc1C	-11%	-17%	38
CCOc1ccc2nc(NC(=O)C3CCCN(S(=O)(=O)c4cccc5nonc45)C3)sc2c1 (centres undefined)	-11%	-15%	3
CCOc1ccc2nc(SCC(=O)c3ccc(C)s3)sc2c1	?	14µM*	34
COc1cccc(CNC(=O)Cc2nc3nc(C)cc(C)n3n2)c1	6%	-12%	96
COc1ccc(C(CNC(=O)c2cc3ccccc3o2)N2CCCCC2)cc1 (centres undefined)	-2%	/	/
COc1ccccc1NC(=O)Cn1c(=O)n(CCc2c[nH]c3ccccc23)c(=O)c2cccnc21	-6%	-14%	22
COc1cccc(-c2nc(Oc3cccc(C)c3C)c3ccccc3n2)c1O	-3%	-14%	-9
COc1ccc2c(c1)N(C[C@@H](C)CN(C)C)c1ccccc1S2	13%[20.9 µM]	-3%	/
SMILES	ALDH1A1 inh	HPGD block	PNC assembly inh
CC(C)CC(=O)NC(=S)Nc1ccc(S(=O)(=O)NC(C)(C)C)cc1	?	-18%	-17
CCCOc1ccccc1C1CC(=O)NC2=C1C(=O)CCC2 (centres undefined)	-12%	-14%	-27
Cc1nc2ccccn2c1C(=O)c1ccccc1	-1%	-1%	-1
COc1ccc(N2C(=O)C3CCCN3C2c2ccccc2Cl)cc1 (centres undefined)	10µM*	-20%	?
CCOC(=O)CCNC(=O)N1CCCC(CCC(=O)N(C)CCc2ccccn2)C1 (centres undefined)	-2%	/	/
COc1ccc(OC)c(NC(=O)CN(C)S(=O)(=O)c2ccc(Cl)cc2)c1	7%	/	/
O=C(c1ccco1)N1CCN(C(=O)C2CCN(S(=O)(=O)Cc3ccccc3)CC2)CC1	?	1%	-18
COc1ccc(S(=O)(=O)NCc2ccc(C(=O)N3CCc4ccccc4C3)cc2)cc1	3%	2.8µM*	?
COC(=O)N1C(C)=Cc2ccccc2C1C/C(C)=C/C(C)=O (centres undefined)	10%	-8%	/
Cc1nn(-c2cccc(C(=O)O)c2)c(C)c1Oc1ccccc1O	13%	-16%	21
Cc1nnc(SCC(=O)Nc2ccc(N3CCOCC3)cc2)o1	4%	-8%	?
O=C(O)CNC(=O)C12CC3CC(CC(Cl)(C3)C1)C2	-3%	/	/
Cc1sc(NC(=O)C2CC(Cl)=CCC2C(=O)O)c(C#N)c1C (centres undefined)	-7%	/	/
CN(C)CCCNC(=O)C1CCNCC1	-5%	-6%	17
O=C(NC(NC(=S)Nc1ccc(Cl)c(Cl)c1)C(Cl)(Cl)Cl)c1ccco1 (centres undefined)	7.1µM*	-24%	6
Cc1cc(Nc2ccccc2)n(-c2ccccc2)n1	-1%	18µM*	-18
O=C(O)c1ccc(CNC(=O)c2ccc(Br)o2)cc1	0%	-8%	?
CC(C)(C)c1n[nH]c(=S)n(/N=C/c2cccs2)c1=O	-3%	-10%	-21
CC(=O)N=c1n(C)c2ccccc2n1CCOc1ccccc1	6%	-3%	38
Cc1ccnn1CCSCC(=O)O	5%	-6%	10
CCOC(=O)N1CCN(C(=O)c2cc3cc(Br)ccc3oc2=O)CC1	?	-9%	-6
O=C1CC(c2ccc(F)cc2)Sc2nc(-c3ccccc3)c(-c3ccccc3)n21 (centres undefined)	-6%	3%	30
Cc1ccnc(SCc2cc(=O)c(OC(=O)c3ccc(Br)o3)co2)n1	1%	3%	-83*
CC(C)(C)C1CCC(=NNC(=O)CN(c2ccccc2)S(=O)(=O)c2ccccc2[N+](=O)[O-])CC1 (centres undefined)	10µM*	-20%	26
COc1cc2c(c3oc(-c4ccccc4)cc(=O)c13)C=CC(C)(C)O2	10µM*	/	/
SMILES	ALDH1A1 inh	HPGD block	PNC assembly inh
COc1cc(/C=C2\SC(c3ccc(C)cc3)=NC2=O)ccc1O	?	?	-95*
Cc1ccccc1NC(=O)CSc1nnc(Cc2ccccc2)o1	-14%	-15%	-100*
C=CCn1c(N)cc(=O)nc1SCC(=O)N(c1ccccc1)c1ccccc1	22µM*	/	/
COc1ccc(NC(=O)CC2C(=O)N(c3cccc(OC)c3)C(=O)N2C2CCCCC2)cc1 (centres undefined)	2%	-6%	49
CC1=C(C(=O)Nc2ccccc2)C(c2ccncc2)n2nnnc2N1 (centres undefined)	?	/	-19
COc1ccc(C/C(C)=N/NC(=S)Nc2ccccc2)cc1	22µM*	-30%	3
O=C(CSc1ccncc1)Nc1ccc(S(=O)(=O)Nc2nccs2)cc1	10µM*	/	/
CCOC(=O)c1c(NC(=O)CSc2c[nH]c3ccccc23)sc2c1CCC2	?	-13%	64
CCNC(=S)N/N=C(\C)c1ccc2ccccc2c1	33%	/	/
COc1ccc(-n2nnc3c(=O)n(Cc4ccccc4C)cnc32)cc1	-1%	-3%	?
